# In PubChem BioAssay (EPA / NIEHS):
# Inconclusive results are not listed. The source made the active and inactive calls. How the source made its calls: active means hit-call score of the fitted dose curve at least 0.9, where 1 is the maximum; inconclusive means response in the unintended direction; inactive means score below 0.9.
# Read-out: xenobiotic metabolism (CYP1A1), CYP1A1 (gene 1543)
# Assay: CLD_CYP1A1_48hr: CellzDirect (CLD) Gene Expression Assay for xenobiotic metabolism (CYP1A1) at 48 hours (AID 2283705)
# Description: CLD_48hr is a cell-based, multiplexed-readout assay that uses hepatocyte, a human liver primary cell, with measurements taken at 48 hours after chemical dosing in a 96-well plate.CLD_CYP1A1_48hr is one of 16 assay component(s) measured or calculated from the CLD_48hr assay. It is designed to make measurements of mRNA induction, a form of inducible reporter, as detected with chemiluminescence signals by Quantitative Nuclease Protection Assay (qNPA) technology.Data from the assay component CLD_CYP1A1_48hr was analyzed at the endpoint, CLD_CYP1A1_48hr, in the positive analysis fitting direction relative to DMSO as the negative control and baseline of activity. Using a type of inducible reporter, gain-of-signal activity can be used to understand changes in the reporter gene as they relate to the gene CYP1A1. Furthermore, this assay endpoint can be referred to as a primary readout. To generalize the intended target to other relatable targets, this assay endpoint is annotated to the cyp intended target family, where subfamily is xenobiotic metabolism.
# Human hepatocyte cultures were treated daily for two consecutive days with fresh dosing solutions containing appropriate concentrations of the 320 ToxCast chemicals (chemical identities were blinded to CellzDirect and other ToxCast collaborators), vehicle control (0.2% DMSO), and positive control inducers as summarized in Table 1. Due to the large number of treatment groups and chemicals examined, the ToxCast chemicals were divided into two groups (spanning two independent cultures of hepatocytes from separate donor preparations (Hu778: ToxCast plates 1 and 2; Hu776: ToxCast plates 3 and 4). Each preparation of human hepatocyte cultures was treated with respective vehicle control, medium only control, set of six positive controls/reference chemicals for the five hepatic receptor pathways, and a subset of eight of the ToxCast chemicals (indoxacarb, pyrithiobac-sodium, norflurazon, cyhalofop-butyl, methomyl, thiram, acetochlor, and propiconazole). These replicate data, coupled with internal replicates designed within the blinded ToxCast chemical library, provided additional data to evaluate interindividual differences between hepatocyte preparations and their potential impact on chemical profiles.Cell morphology and integrity were evaluated using phase-contrast microscopy as an indicator of hepatocyte cell health (Tyson & Green, 1987). Cultures for each treatment group (i.e., media, vehicle [0.2% DMSO], positive control inducers [multiple concentrations], and the ToxCast chemicals [multiple concentrations]) were observed and cell morphology was assessed relative to vehicle control cultures at each harvest time point (0, 6, 24, or 48 h). […] Images were evaluated at the conclusion of the study to assess changes in cell integrity and account for the effects of chemical exposure on uncharacteristic changes in concentration-dependent gene expression profiles. The results from these determinations of apparent cytotoxicity were annotated (yes/no) alongside the corresponding qNPA data for reference.At the conclusion of each treatment period, hepatocyte cultures (96-well) were washed with 1 volume of HBSS, lysed by addition of 25 ul ArrayPlate lysis buffer (HTG, Tucson, AZ), and 70 ul/well of Denaturation Oil, denatured by incubation at 95C for 10 min, and frozen at approximately -70C until analysis by nuclease protection assay (qNPA) (Roberts et al., 2007). For qNPA analysis, cell lysates were thawed at 50C for approximately 30 min, qNPA probes were added, and samples were incubated at 95C for 10 min to begin the detection process by denaturing the target RNA, dissociating the duplexes and secondary structure hybridization. At the conclusion of the hybridization period, S1 nuclease reagent was added to each sample to digest all nonprotected nucleotides at 50C for 60-90 min. […]
SMILES,outcome,AC50
CCN(CC)C(=O)SCc1ccc(Cl)cc1,inactive,–
O=C(Nc1ccccc1)Nc1cnns1,–,20 µM (active)
CCOc1nc(NC)nc(NC(=O)NS(=O)(=O)c2ccccc2C(=O)OC)n1,–,20 µM (active)
CCOC1Oc2ccc(OS(C)(=O)=O)cc2C1(C)C (stereo not given),inactive,–
COC(=O)c1ccccc1CS(=O)(=O)NC(=O)Nc1nc(OC)cc(OC)n1,inactive,–
CC1(C)C(C=C(Cl)Cl)C1C(=O)OC(C#N)c1ccc(F)c(Oc2ccccc2)c1 (stereo not given),inactive,–
CCCN(CCC)c1c([N+](=O)[O-])cc(C(F)(F)F)cc1[N+](=O)[O-],–,15.3 µM (active)
O=S(=O)(O)C(F)(F)C(F)(F)C(F)(F)C(F)(F)C(F)(F)C(F)(F)C(F)(F)C(F)(F)F,inactive,–
CC(C)(C)C(O)C(Oc1ccc(Cl)cc1)n1cncn1 (stereo not given),–,5.32 µM (active)
CCS(=O)(=O)c1cccnc1S(=O)(=O)NC(=O)Nc1nc(OC)cc(OC)n1,–,2.37 µM (active)
O=[N+]([O-])c1c(Cl)c(Cl)c(Cl)c(Cl)c1Cl,–,3.97 µM (active)
O=C(O)C(F)(F)C(F)(F)C(F)(F)C(F)(F)C(F)(F)C(F)(F)C(F)(F)F,–,0.0776 µM (active)
Clc1ccccc1-c1nnc(-c2ccccc2Cl)nn1,–,9.05 µM (active)
COP(=S)(OC)Oc1ccc([N+](=O)[O-])cc1,–,12.2 µM (active)
CC(C)N(C(=O)COc1nnc(C(F)(F)F)s1)c1ccc(F)cc1,–,14.2 µM (active)
[2H]C1([2H])[n+]2ccccc2-c2cccc[n+]2C1([2H])[2H],–,20 µM (active)
COP(=S)(OC)Oc1ccc(SC)c(C)c1,–,33.4 µM (active)
CC(C)OC(=O)Nc1cccc(Cl)c1,–,5.09 µM (active)
CNC(=O)Oc1ccccc1OC(C)C,inactive,–
CCOCN(C(=O)CCl)c1c(C)cccc1CC,–,1.85 µM (active)

SMILES,outcome,AC50
CC(C)(C)C(O)/C(=C\c1ccc(Cl)cc1Cl)n1cncn1 (stereo not given),–,20 µM (active)
CCC(C)(NC(=O)c1cc(Cl)c(C)c(Cl)c1)C(=O)CCl (stereo not given),–,3.97 µM (active)
CCC(C)(C)C(=O)OC1=C(c2ccc(Cl)cc2Cl)C(=O)OC12CCCCC2,inactive,–
C#CCN1C(=O)COc2cc(F)c(N3C(=O)C4=C(CCCC4)C3=O)cc21,inactive,–
N#Cc1c(Cl)c(Cl)c(Cl)c(C#N)c1Cl,inactive,–
COc1cc(OC)nc(NC(=O)NS(=O)(=O)c2cc(NC=O)ccc2C(=O)N(C)C)n1,inactive,–
CC[C@H](C)[C@H]1O[C@]2(C=C[C@@H]1C)C[C@@H]1C[C@@H](C/C=C(\C)[C@@H](O[C@H]3C[C@H](OC)[C@@H](O[C@H]4C[C@H](OC)[C@@H](O)[C@H](C)O4)[C@H](C)O3)[C@@H](C)/C=C/C=C3\CO[C@@H]4[C@H](O)C(C)=C[C@@H](C(=O)O1)[C@]34O)O2 (tested in a mixture with another compound),inactive,–
COP(=O)(OC)OC=C(Cl)Cl,inactive,–
CCCN(CCOc1c(Cl)cc(Cl)cc1Cl)C(=O)n1ccnc1,–,0.458 µM (active)
O=[N+]([O-])/N=C1\NCCN1Cc1ccc(Cl)nc1,inactive,–
N#CN,inactive,–
CC1(c2ccc(Oc3ccccc3)cc2)OC(=O)N(Nc2ccccc2)C1=O (stereo not given),–,3.38 µM (active)
CCc1ccc(C(=O)NN(C(=O)c2cc(C)cc(C)c2)C(C)(C)C)cc1,inactive,–
COc1nn(CSP(=S)(OC)OC)c(=O)s1,–,11.2 µM (active)
CCC(C)Nc1c([N+](=O)[O-])cc(C(C)(C)C)cc1[N+](=O)[O-] (stereo not given),–,3.77 µM (active)
C[C@H]1[C@H](c2ccc(Cl)cc2)SC(=O)N1C(=O)NC1CCCCC1,–,34 µM (active)
O=C(O)COc1ccc(Cl)cc1Cl,inactive,–
O=C(O)CCCOc1ccc(Cl)cc1Cl,inactive,–
CNC(=O)/C=C(\C)OP(=O)(OC)OC,inactive,–
COC(=O)c1ccccc1S(=O)(=O)NC(=O)N(C)c1nc(C)nc(OC)n1,inactive,–
